Experimental data as given in the supplement of paper PMC10037445.
Several values for one entry are separate records, joined by “and”; a condition that tells them apart may be missing. Identical values can stand only once. In all, about 2,900 compounds were measured (“NF-kB SEAP reporter activity, fold change vs agonist alone”: median about 0.99, highest 2% from about 2.6 on). The list comes from a sample in which the highest values are over-represented; it also holds similar structures and randomly drawn compounds.

Tests used:
[1] = system: RAW-Dual; test: NF-kB SEAP reporter activity, fold change vs agonist alone; cytotoxicity flag (confluency mask): cytotoxic (confluency <70% of control); higher = enhanced NF-kB activity
Outline: (§1)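 RAW-Dual macrophages (50,000 cells/well in DMEM, 384-well plates) received 50 nL of library stock by pin tool, then a PRR agonist 1 h later, and were kept at 37 °C, 5% CO2. After 20 hours, supernatant was read for IRF by QuantiLuc luminescence and for NF-κB by QuantiBlue absorbance at 620 nm. Reporter activity is fold change over agonist-alone wells. Cytotoxic wells had IncuCyte confluency below 70% of agonist controls in both mask sets.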

[2] = system: RAW-Dual; test: NF-kB SEAP reporter activity, fold change vs agonist alone; cytotoxicity flag (confluency mask): not cytotoxic; higher = enhanced NF-kB activity
Outline: as §1

[3] = system: RAW-Dual; test: NF-kB SEAP reporter activity, fold change vs agonist alone; higher = enhanced NF-kB activity; conditions: library stock concentration (final ~1000-fold dilution): 10 mM
Outline: as §1

[4] = agonist: ODN 1826 (TLR9) 0.5 ug/mL
[5] = agonist: Pam2CSK4 (TLR2/6) 0.1 ug/mL
[6] = agonist: Pam3CSK4 (TLR2/1) 0.1 ug/mL
[7] = cytotoxicity flag (confluency mask): not cytotoxic, agonist: Imiquimod (TLR7) […]
[8] = cytotoxicity flag (confluency mask): not cytotoxic, agonist: MPLA (TLR4) […]
[9] = cytotoxicity flag (confluency mask): cytotoxic (confluency <70% of control), agonist: Imiquimod (TLR7) […]
[10] = cytotoxicity flag (confluency mask): cytotoxic (confluency <70% of control), agonist: MPLA (TLR4) […]

SMILES: CCC(=O)Nc1cccc(Oc2nc(Nc3ccc(N4CCN(C)CC4)cc3OC)ncc2Cl)c1 (library stock concentration (final ~1000-fold dilution): 10 mM)
- NF-kB SEAP reporter activity ([1]; agonist: LPS (TLR4) 0.1 ug/mL): 1.65
- NF-kB SEAP reporter activity [1, 4]: 0.875
- NF-kB SEAP reporter activity [1, 5]: 0.603
- NF-kB SEAP reporter activity [1, 6]: 1.02

SMILES: Cc1cc(Nc2ncc3c(n2)N(C)C(=O)N(c2cc(NC(=O)c4cccc(C(F)(F)F)c4)ccc2C)C3)n(C)n1 (library stock concentration (final ~1000-fold dilution): 10 mM)
- NF-kB SEAP reporter activity ([1]; agonist: LPS (TLR4) 0.1 ug/mL): 0.283
- NF-kB SEAP reporter activity [1, 4]: 0.186
- NF-kB SEAP reporter activity [1, 5]: 0.0623
- NF-kB SEAP reporter activity [1, 6]: 0.124

SMILES: CCC1C(=O)N(C)c2cnc(Nc3ccc(C(=O)NC4CCN(C)CC4)cc3OC)nc2N1C1CCCC1 (stereo unspecified) (library stock concentration (final ~1000-fold dilution): 10 mM)
- NF-kB SEAP reporter activity ([1]; agonist: LPS (TLR4) 0.1 ug/mL): 0.276
- NF-kB SEAP reporter activity [1, 4]: 1.3
- NF-kB SEAP reporter activity [1, 5]: 1.54
- NF-kB SEAP reporter activity [1, 6]: 3.64

SMILES: CCC1C(=O)N(C)c2cnc(Nc3ccc(C(=O)NC4CCC(N5CCN(CC6CC6)CC5)CC4)cc3OC)nc2N1C(C)C (stereo unspecified) (library stock concentration (final ~1000-fold dilution): 10 mM)
- NF-kB SEAP reporter activity ([2]; agonist: LPS (TLR4) 0.1 ug/mL): 5.71
- NF-kB SEAP reporter activity [2, 4]: 0.977
- NF-kB SEAP reporter activity [2, 5]: 1.95
- NF-kB SEAP reporter activity [2, 6]: 0.886

SMILES: C=CC(=O)Nc1cccc(Nc2nc(Nc3ccc(NC4CN(CCF)C4)cc3OC)ncc2C(F)(F)F)c1
- NF-kB SEAP reporter activity [3, 7]: 1.26
- NF-kB SEAP reporter activity [3, 8]: 1.53

SMILES: C=CC(=O)Nc1cccc(Nc2nc(Nc3ccc(NC4CN(CCF)C4)cc3OC)ncc2C(F)(F)F)c1 (library stock concentration (final ~1000-fold dilution): 10 mM)
- NF-kB SEAP reporter activity ([2]; agonist: LPS (TLR4) 0.1 ug/mL): 0.561
- NF-kB SEAP reporter activity [2, 4]: 0.536
- NF-kB SEAP reporter activity [2, 5]: 0.359
- NF-kB SEAP reporter activity [2, 6]: 0.725

SMILES: CCC1C(=O)N(C)c2cnc(Nc3ccc(C(=O)NC4CCN(C)CC4)cc3OC)nc2N1C1CCCC1 (stereo unspecified)
- NF-kB SEAP reporter activity [3, 9]: 2.21
- NF-kB SEAP reporter activity [3, 10]: 0.949

SMILES: Cl.Cl.OCCN1CCN(CC/C=C2/c3ccccc3Sc3ccc(C(F)(F)F)cc32)CC1 (library stock concentration (final ~1000-fold dilution): 10 mM)
- NF-kB SEAP reporter activity ([1]; agonist: LPS (TLR4) 0.1 ug/mL): 0.443
- NF-kB SEAP reporter activity [1, 4]: 0.412
- NF-kB SEAP reporter activity [1, 5]: 0.431
- NF-kB SEAP reporter activity [1, 6]: 0.63

SMILES: Cl.Cl.OCCN1CCN(CC/C=C2/c3ccccc3Sc3ccc(C(F)(F)F)cc32)CC1
- NF-kB SEAP reporter activity [3, 9]: 1.58
- NF-kB SEAP reporter activity [3, 10]: 0.876

SMILES: CC(=O)OC12COC1CC(O)C1(C)C(=O)C(O)C3=C(C)C(OC(=O)C(O)C(NC(=O)OC(C)(C)C)c4ccccc4)CC(O)(C(OC(=O)c4ccccc4)C21)C3(C)C (stereo unspecified)
- NF-kB SEAP reporter activity [3, 7]: 1.14
- NF-kB SEAP reporter activity [3, 8]: 1.24

SMILES: CC(=O)OC12COC1CC(O)C1(C)C(=O)C(O)C3=C(C)C(OC(=O)C(O)C(NC(=O)OC(C)(C)C)c4ccccc4)CC(O)(C(OC(=O)c4ccccc4)C21)C3(C)C (stereo unspecified) (library stock concentration (final ~1000-fold dilution): 10 mM)
- NF-kB SEAP reporter activity ([2]; agonist: LPS (TLR4) 0.1 ug/mL): 1.2
- NF-kB SEAP reporter activity [2, 4]: 0.995
- NF-kB SEAP reporter activity [2, 5]: 1.02
- NF-kB SEAP reporter activity [2, 6]: 0.841

SMILES: CC(C(O)c1ccc(O)cc1)N1CCC(Cc2ccccc2)CC1.CC(C(O)c1ccc(O)cc1)N1CCC(Cc2ccccc2)CC1.O=C(O)C(O)C(O)C(=O)O (stereo unspecified)
- NF-kB SEAP reporter activity [3, 7]: 1.14
- NF-kB SEAP reporter activity [3, 8]: 0.926

SMILES: CC(C(O)c1ccc(O)cc1)N1CCC(Cc2ccccc2)CC1.CC(C(O)c1ccc(O)cc1)N1CCC(Cc2ccccc2)CC1.O=C(O)C(O)C(O)C(=O)O (stereo unspecified) (library stock concentration (final ~1000-fold dilution): 10 mM)
- NF-kB SEAP reporter activity ([2]; agonist: LPS (TLR4) 0.1 ug/mL): 1.19
- NF-kB SEAP reporter activity [2, 4]: 0.64
- NF-kB SEAP reporter activity [2, 5]: 1.04
- NF-kB SEAP reporter activity [2, 6]: 0.922

SMILES: Cn1c(=O)cc(N2CCCC(N)C2)n(Cc2ccccc2C#N)c1=O (stereo unspecified) (library stock concentration (final ~1000-fold dilution): 10 mM)
- NF-kB SEAP reporter activity ([2]; agonist: LPS (TLR4) 0.1 ug/mL): 1.04 and 1.31
- NF-kB SEAP reporter activity [2, 4]: 0.953 and 1.01
- NF-kB SEAP reporter activity [2, 5]: 1.16 and 1.1
- NF-kB SEAP reporter activity [2, 6]: 0.92 and 1.24

SMILES: Cn1c(=O)cc(N2CCCC(N)C2)n(Cc2ccccc2C#N)c1=O (stereo unspecified)
- NF-kB SEAP reporter activity [3, 7]: 1.08

SMILES: O=C(Nc1ccccc1C(=O)NC1CCCCNC1=O)c1cc2ccccc2s1 (stereo unspecified) (library stock concentration (final ~1000-fold dilution): 10 mM)
- NF-kB SEAP reporter activity ([2]; agonist: LPS (TLR4) 0.1 ug/mL): 2.62
- NF-kB SEAP reporter activity [2, 4]: 1.04
- NF-kB SEAP reporter activity [2, 5]: 1.1
- NF-kB SEAP reporter activity [2, 6]: 1.47

SMILES: O=C(Nc1ccccc1C(=O)NC1CCCCNC1=O)c1cc2ccccc2s1 (stereo unspecified)
- NF-kB SEAP reporter activity [3, 7]: 1.06
- NF-kB SEAP reporter activity [3, 8]: 1.16

SMILES: CC12CC(O)C3CC1(OC1OC(CO)C(O)C(O)C1O)C3(COC(=O)c1ccccc1)C(=O)O2 (stereo unspecified) (library stock concentration (final ~1000-fold dilution): 10 mM)
- NF-kB SEAP reporter activity ([2]; agonist: LPS (TLR4) 0.1 ug/mL): 1.33
- NF-kB SEAP reporter activity [2, 4]: 0.943
- NF-kB SEAP reporter activity [2, 5]: 1.11
- NF-kB SEAP reporter activity [2, 6]: 1.16

SMILES: CC12CC(O)C3CC1(OC1OC(CO)C(O)C(O)C1O)C3(COC(=O)c1ccccc1)C(=O)O2 (stereo unspecified)
- NF-kB SEAP reporter activity [3, 7]: 0.925
- NF-kB SEAP reporter activity [3, 8]: 1.04

SMILES: CN(c1ncccc1CNc1nc(Nc2ccc3c(c2)CC(=O)N3)ncc1C(F)(F)F)S(C)(=O)=O.Cl
- NF-kB SEAP reporter activity [3, 9]: 0.169
- NF-kB SEAP reporter activity [3, 10]: 0.247

SMILES: CN(c1ncccc1CNc1nc(Nc2ccc3c(c2)CC(=O)N3)ncc1C(F)(F)F)S(C)(=O)=O.Cl (library stock concentration (final ~1000-fold dilution): 10 mM)
- NF-kB SEAP reporter activity ([1]; agonist: LPS (TLR4) 0.1 ug/mL): 0.194
- NF-kB SEAP reporter activity [1, 4]: 0.29
- NF-kB SEAP reporter activity [1, 5]: 0.0618
- NF-kB SEAP reporter activity [1, 6]: 0.135

SMILES: CC1OC(OC2C(CO)OC(OC3C(CO)OC(O)C(O)C3O)C(O)C2O)C(O)C(O)C1NC1C=C(CO)C(O)C(O)C1O (stereo unspecified) (library stock concentration (final ~1000-fold dilution): 10 mM)
- NF-kB SEAP reporter activity ([2]; agonist: LPS (TLR4) 0.1 ug/mL): 1.19
- NF-kB SEAP reporter activity [2, 4]: 1.03
- NF-kB SEAP reporter activity [2, 5]: 1.02
- NF-kB SEAP reporter activity [2, 6]: 1.06

SMILES: CC1OC(OC2C(CO)OC(OC3C(CO)OC(O)C(O)C3O)C(O)C2O)C(O)C(O)C1NC1C=C(CO)C(O)C(O)C1O (stereo unspecified)
- NF-kB SEAP reporter activity [3, 7]: 0.983
- NF-kB SEAP reporter activity [3, 8]: 0.951
